Broadly, the inhibition is the change of the read-out against control, counted positive when it falls.

Each structure is given as a SMILES string. About 1,300 (0.41%) of roughly 320,000 compounds were called active. Inconclusive results (about 3%) are left out. No rule for the calls is given here. Only a sample is shown. Results with a measured potency or affinity are listed apart.

A short description of the experiment: growth inhibition of non-replicating M. tuberculosis (AID 488890).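 Also: plate controls were DMSO cells for no effect and high antibiotic wells for full effect.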 To be noted: Mycobacterium tuberculosis non-replicating, at 25 µM, stronger effect = higher value.
For the molecule `Cc1ccc(NC(=O)COC(=O)CN2C(=O)C3CCCCC3C2=O)cc1S(=O)(=O)N1CCOCC1` (stereo not drawn), the inhibition was 6.8%.
Next, `O=C(N/N=C/c1cc([N+](=O)[O-])ccc1O)NC12CC3CC(CC(C3)C1)C2`: 54.2%; `CCNC(=O)C(=O)N/N=C/c1cc([N+](=O)[O-])ccc1O`: 27.1%.
For `O=C1NCCCC1C(=O)N/N=C/c1cc([N+](=O)[O-])ccc1O` (stereo not drawn) the value was 15.8%; for `O=C(N/N=C/c1cc([N+](=O)[O-])ccc1O)C1C2CCCCC21` (stereo not drawn), 77.2%; for `CC1(C)Cc2nc3sc(C(N)=O)c(N)c3cc2CO1`, -3.96%.
For the molecule `O=C(CCC1CCCC1)NCCCNC(=O)CCC1CCCC1`, the inhibition worked out at 72.8%.
With `Cc1nc([N+](=O)[O-])c(Sc2nc3ccccc3n2C)n1Cc1ccccc1`, the inhibition was determined as 70.5%.
Take `C=C(C)C(=O)Nc1cccc(C2=NOC3(C2)C[C@H](C(N)=O)N(C(=O)CC#N)C3)c1` (stereo partly drawn): the inhibition was -3.19%.
Take `CCCCCCCCCn1cc(C(C)=O)c(=O)[nH]c1=O`: the inhibition is 71.1%.
For `CCCCCCCCn1cc(C(C)=O)c(=O)[nH]c1=O` the value was 79.8%; for `COc1ccc(-n2nc(C(=O)NCC(=O)O)c3ccccc3c2=O)cc1`, -2.99%.
Next, `COc1ccc(NC(=O)Nc2cccc(NC(C)=O)c2)c(OC)c1`: 15.4%; `COCCNc1nnc(SCC(=O)NNC(=O)c2ccccc2)s1`: -9.33%.
Take `COc1ccc(/C=C2/C(=O)N(c3ccccc3)N=C2C)cc1`: the inhibition came to 0.19%.
Turning to `CC(=O)Oc1ccc(/C=C2/C(=O)N(c3ccccc3)N=C2C)cc1`, the inhibition stood at 32.7%.
On to `C(=N\N=C\c1ccccc1)/c1ccccc1`, for which the inhibition turned out to be 9.87%.
Turning to `CCc1nn(CCCC(=O)N2CCC(C)CC2)c(=O)c2cc3occc3n12`, the inhibition amounted to 2.85%.
For `COc1ccc(CNC(=O)c2cnccn2)cc1` the value was 66.2%; for `O=C(NCc1ccc(Cl)cc1)c1cnccn1`, 68.3%.
`O=C(NCc1ccncc1)c1cnccn1`: the inhibition was -7.93%.
For `NS(=O)(=O)c1ccc(CNC(=O)c2cnccn2)cc1` the value was -8.46%; for `CSc1ccc(NC(=O)NCCCN2CCN(c3ccccc3F)CC2)cc1`, 50.5%; for `Cc1cc(C)cc(NC(=O)C2C3C=CC4(O3)C2C(=O)N(CCCN2CCCCC2)C4C(=O)NC2CCCCC2)c1` (stereo not drawn), 8.2%.
For `Cc1cc(OC(=O)c2ccc(S(=O)(=O)N3CCCCC3)cc2)c([N+](=O)[O-])c(=O)[nH]1` the value was -2.75%; for `Cc1cc(C(=O)OCC(=O)Nc2cc(Cl)ccc2C)c(C)o1`, 0.98%; for `O=C(NCc1ccco1)c1ccc(NS(=O)(=O)c2cccc(F)c2)cc1`, 29.2%.
Next, `CC(C)COc1ccc(C(=O)Nc2ccc(N3CCOCC3)cc2N2CCOCC2)cc1`: 43%.
For `COc1ccc(-c2cc3cccc(OC)c3oc2=O)cc1`, the inhibition was 24.1%.
For the molecule `COc1cccc2cc(-c3ccccc3)c(=O)oc12`, the inhibition was found to be 54.4%.
In the case of `COc1cccc2cc(-c3nnc(-c4ccccc4)o3)c(=O)oc12`, the inhibition was determined as 79.1%.
Next, `O=c1oc2c(O)cccc2cc1-c1nc2ccccc2[nH]1`: 7.2%; `O=C(CNS(=O)(=O)c1ccc(Cl)c(C(F)(F)F)c1)NC1CCCCC1`: 20.4%; `N#CCSc1nnc(Cc2ccc3c(c2)OCO3)o1`: 73.3%.
For `CC(=O)CSc1nnc(Cc2ccc3c(c2)OCO3)o1` the value was 73.1%; for `Cn1nc(-c2ccccc2)c(COC(=O)c2cccc(Cl)c2)c1S(=O)(=O)c1ccccc1`, -7.33%.
Next, `CCCC(=O)Nc1cccc(-c2nc3cc(C)c(C)cc3o2)c1`: -4.03%.
For `CC(=O)Nc1cccc(-c2nc3ccccc3o2)c1`, the inhibition was determined as 8.44%.
For `CC(C)C(=O)Nc1cccc(-c2nc3ccccc3o2)c1` the value was 9.28%; for `CCC(CC)C(=O)Nc1cccc(-c2nc3ccccc3o2)c1`, -1.13%; for `O=C(Nc1cccc(-c2nc3ccccc3c(=O)o2)c1)c1ccccc1`, 60.9%.
For `CCCC(=O)Nc1cccc(-c2nc3ccccc3o2)c1` the value was -1.01%; for `CC(=O)Nc1ccc(-c2nc3ccccc3c(=O)o2)cc1`, 68.8%.
For `O=C(Nc1ccc2nc(-c3ccccc3)oc2c1)c1ccco1` the value was -0.45%; for `O=P(Oc1ccccc1)(Oc1ccccc1)C(O)c1ccc(Cl)cc1` (stereo not drawn), -12%; for `COc1cccc(CN2CCNC(=O)C2CC(=O)NC2Cc3ccccc3C2)c1` (stereo not drawn), -15.6%.
On to `COc1ccc(C(=O)/C=C\N2CCOCC2)cc1`, for which the inhibition amounted to 10.4%.
Regarding `COCCNC(=S)N1CCC(NC(=O)Nc2ccc(C)cc2)CC1`, the inhibition was -2%.
`O=C(NCCCNC(=O)c1ccco1)c1ccc(F)cc1`: the inhibition was -2.4%.
With `O=C(c1ccc([N+](=O)[O-])cc1)N1CCSC1c1ccc(Cl)cc1` (stereo not drawn), the inhibition came out at 6.9%.
Next, `CC(=O)N1N=C(c2ccc(Cl)cc2)CC1c1ccc([N+](=O)[O-])cc1` (stereo not drawn): -10.2%; `COc1ccccc1CNC(=O)CCCn1nc(C)c2c(C)n(-c3ccccc3)nc2c1=O`: 5.28%; `O=C(CNC(=O)N1CC(=O)Nc2ccccc21)Nc1cc(Cl)ccc1Cl`: 5.7%.
Next, `CN1C(=O)N(C)C(c2ccccc2Cl)C2=C1CC(C)(C)CC2=O` (stereo not drawn): 1.21%; `Brc1ccc(N/N=C(/N=Nc2nn[nH]n2)c2ccccc2)cc1`: 76.2%; `O=C(O)c1ccc(N=N/C(=N\Nc2ccc(C(=O)O)cc2)c2ccccc2)cc1`: 29.9%.
Next, `CCOC(=O)c1nc(C)nc(Sc2n[nH]c(-c3cc(C(F)(F)F)cc(C(F)(F)F)c3)n2)c1C`: 46.5%; `O=C(O)c1ccccc1C(=O)Nc1ccc(S(=O)(=O)NC2CCCCC2)cc1`: -4.02%.
For the molecule `CCC(C)C(NC(=O)c1ccccc1NC(=O)c1ccc(OC)cc1)C(=O)NCCCn1ccnc1` (stereo not drawn), the inhibition was determined as 7.04%.
Next, `CC1(N(O)/C=C2\C=CC=CC2=O)CCCCC1=O` (stereo not drawn): 3.64%; `O=C(CN1CCN(S(=O)(=O)c2ccccc2F)CC1)Nc1ccccc1C(=O)c1ccccc1`: 27.9%; `Cc1onc(-c2c(Cl)cccc2Cl)c1C(=O)O/N=C(\C#N)c1c(Cl)cccc1Cl`: 4.59%.
Next, `Cc1onc(-c2cccc(Cl)c2Cl)c1C(=O)O/N=C(\N)c1ccc([N+](=O)[O-])o1`: 60%; `C/C(=N\OC(=O)c1c(-c2c(F)cccc2Cl)noc1C)c1nccs1`: 4.04%.
Next, `Cc1onc(-c2ccccc2Cl)c1C(=O)O/N=C(\N)c1ccccc1`: 10.2%; `O=C(O)c1cccc2c1C(=O)c1ccc(-c3ccc(OC(F)(F)F)cc3)cc1S2(=O)=O`: -2.64%; `O=[N+]([O-])c1cc(/C=N/OCc2c(Cl)cccc2Cl)ccc1N1CCOCC1`: 22.5%.
For `CCOC(=O)N1CCN(c2ccc(Cl)c(Cl)c2)CC1`, the inhibition came to 75.6%.
For `COC(=O)N1CCN(c2ccc(Cl)c(Cl)c2)CC1` the value was 39%; for `Cc1cc(Cl)c(S(=O)(=O)N2CCN(c3cccc(C)c3C)CC2)cc1OCC(N)=O`, 6.33%.
For `COC(=O)c1[nH]c2ccc(C)cc2c1NC(=O)C1=COCCO1` the value was 2.53%; for `COc1cccc(C(=O)NCCNC(=O)c2ccccn2)c1`, -10.9%; for `O=C(N/N=C(\c1ccccc1)c1cccnc1)c1ccc(O)cc1`, -6.44%.
Next, `O=C(c1cccc([N+](=O)[O-])c1)c1ccccn1`: 2.21%; `C/C(=N/NC(=O)CNC(=O)c1ccccn1)c1cccc([N+](=O)[O-])c1`: -4.01%.
Take `COc1ccc(C(=O)NCCNC(=O)c2ccccn2)cc1`: the inhibition was -3.54%.
`COc1ccc(C(=O)NNC(=O)c2ccccn2)cc1`: the inhibition came to 12.8%.
For `COc1cc(C(=O)N/N=C(\c2ccccc2)c2ccccn2)cc(OC)c1OC` the value was 43.4%; for `O=C(N/N=C(\c1ccccc1)c1cccnc1)c1cc(O)ccc1O`, 30.3%.
Next, `C(=N\N1CCN(Cc2ccccc2)CC1)/c1ccc(-c2ccccc2)cc1`: 43%; `Cc1ccc(CNC(=O)Cn2nnc(C(=O)Nc3cccc(C)c3C)c2N)cc1`: -3.98%.
For the molecule `CC(C)c1ccccc1NC(=O)c1ccccc1NC(=O)C1CCCCC1`, the inhibition is -1.84%.
Next, `COc1ccc(C)cc1-n1nnnc1SCC(=O)Nc1cccnc1Cl`: 17.6%; `O=C(NCC(=O)N1CCN(c2ccccn2)CC1)c1ccc(Br)o1`: -3.21%; `Cc1ccc(COC(=O)NCc2cccnc2)cc1`: 4.06%.
For `Cc1cc(C)c(C)c(S(=O)(=O)Nc2ccc(C(=O)N3CCCC3)cc2)c1C` the value was 5.64%; for `O=[N+]([O-])c1ccc2nonc2c1Nc1cccc(F)c1`, 32.1%.
Next, `O=C(CCCN1CCC(c2ccccc2)C1)c1ccc2c(c1)OCCO2` (stereo not drawn): 12.3%.
In the case of `COc1cc(C(=O)N2CCN(C(=O)c3ccccc3)CC2)cc(OC)c1OC`, the inhibition is -17.1%.
For `COc1ccc(-n2nc3c(c2NC(=O)c2ccco2)CS(=O)(=O)C3)cc1` the value was 3.65%; for `CC(/C=N/N1CCN(c2ccc(C)cc2)CC1)=C\c1ccccc1`, 10.7%; for `COc1ccccc1N1CCN(C(=O)c2sc3nc(-c4ccc(F)cc4)cn3c2C)CC1`, 40.2%.
Regarding `CC(=O)N1CCN(C(=O)c2ccc(-c3ccccc3Cl)o2)CC1`, the inhibition is 5.06%.
For `NC(=O)C1CCN(C(=O)c2ccc(-c3ccccc3Cl)o2)CC1` the value was -8.98%.
Next, `CC(C)OP(=O)(OC(C)C)C(Nc1ccccn1)c1ccc(F)cc1` (stereo not drawn): -0.14%; `O=C(Cn1cnc2c(nnn2Cc2ccc(Cl)cc2)c1=O)OCc1ccccc1`: -1.54%; `O=C(Nc1nccs1)C(Cl)(Cl)Cl`: 5.95%.
For `Cc1cc(C)c2ccc(N)nc2c1O` the value was 41.3%.
In the case of `Cc1cc(C)c2ccc(C(=O)O)nc2c1O`, the inhibition is 15.6%.
Next, `CC(=N/O)/C(C)=N\NC(=O)c1ccccn1`: 33%.
Next, `O=C(NNC(=O)c1ccc([N+](=O)[O-])o1)c1ccccc1`: 70%; `O=C(Nc1ncccn1)c1ccc([N+](=O)[O-])cc1`: 34%; `O=C(Nc1ccccn1)c1ccco1`: 2.01%.
Next, `Cc1cccnc1NC(=O)c1ccc([N+](=O)[O-])o1`: 70.2%; `O=C1CN(C(=O)CSc2nnnn2-c2ccc(Cl)cc2)c2ccccc2N1`: 20.5%; `CC(OC(=O)C1CCN(S(=O)(=O)c2ccc(Cl)cc2)CC1)C(=O)NC1CCCCC1C` (stereo not drawn): 17.7%.
For `COc1ccc(-c2sc3ccc(N4CCOCC4)cc3c2C#Cc2ccsc2)cc1`, the inhibition worked out at 36.8%.
For `COc1cccc(C2C(C(=O)OC(C)C)=C(C)N=c3s/c(=C\c4ccc(C(=O)O)cc4)c(=O)n32)c1` (stereo not drawn) the value was -6.22%.
For `COc1ccc(NC(=S)N2CCNC(=O)C2CC(=O)Nc2cccc(Cl)c2C)cc1` (stereo not drawn) the value was 51.6%; for `CC(=O)N(C)c1ccc(N=Nc2c(C)[nH]n(C(N)=S)c2=O)cc1`, -34.4%.
For the molecule `CCN(CC)S(=O)(=O)c1ccc(N=Nc2c(C)[nH]n(C(N)=S)c2=O)cc1`, the inhibition is -7.96%.
For `CC(=O)Nc1ccc(N=Nc2c(C)[nH]n(C(N)=S)c2=O)cc1` the value was -7.76%; for `Cc1ccc([N+](=O)[O-])cc1N=Nc1c(C)[nH]n(C(N)=S)c1=O`, -4.79%.

Values taken from PubChem BioAssay AID488890 (Southern Research Specialized Biocontainment Screening …, 2010).
